Compounds with a hit are over-represented: about 6.1% of the library has one in this group of screens.
TGFb SMAD3 inh: inhibitors of TGF-b signaling; HepG2 CAGA-GFP TGF-b/SMAD3 reporter, GFP fluorescence, 18 h; TGF-beta stimulated, 500 pg/mL final; actives 1.2% (n = 410,000); AID 588855; Potency, µM (doses to about 46.1 µM), for inactives: at the highest dose activity, negative = inhibition, actives largely listed as inhibitors; further: on the % scale 0 is the no-effect control and ±100 the full control effect; nearly all actives have a fitted effect of over 65% in size
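Cell-based qHTS in HEPG2 carrying a CAGA-GFP Smad reporter; compounds added before 500 pg/mL final TGF-beta, 18 h incubation at 37 degrees C, GFP fluorescence quantified per cell by imaging cytometry.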
Gal4-VP16 FLuc: Gal4-VP16 reporter inhibition counter-screen | Drosophila S2 Gal4-VP16 UAS-luciferase, luminescence, 20 h | actives 3.5% (n = 310,000) | Potency, µM (titrated, usually from 53.6 µM), for inactives: at the highest dose activity, negative = inhibition, usual class: inhibitors | AID 2546;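 further: Gal4-VP16 expression switched on by copper sulfate through the metallothionein promoter; on the % scale 0 is the no-effect control and ±100 the full control effect; nearly all actives have a fitted effect of over 50% in size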
RORgamma inh: blocks mouse ROR gamma transcriptional activity. P51450. Drosophila S2 Gal4-RORgamma UAS-luciferase reporter, 20 h. Potency, µM (highest dose often 53.6 µM), for inactives: top-dose activity change, negative = inhibition, actives largely listed as inhibitors. actives 5.4% (n = 310,000). AID 2551; further: on the % scale 0 is the no-effect control and ±100 the full control effect; nearly all actives have a fitted effect of over 60% in size
Target sequence (P51450 whole entry, looked up, the tested form may be a part): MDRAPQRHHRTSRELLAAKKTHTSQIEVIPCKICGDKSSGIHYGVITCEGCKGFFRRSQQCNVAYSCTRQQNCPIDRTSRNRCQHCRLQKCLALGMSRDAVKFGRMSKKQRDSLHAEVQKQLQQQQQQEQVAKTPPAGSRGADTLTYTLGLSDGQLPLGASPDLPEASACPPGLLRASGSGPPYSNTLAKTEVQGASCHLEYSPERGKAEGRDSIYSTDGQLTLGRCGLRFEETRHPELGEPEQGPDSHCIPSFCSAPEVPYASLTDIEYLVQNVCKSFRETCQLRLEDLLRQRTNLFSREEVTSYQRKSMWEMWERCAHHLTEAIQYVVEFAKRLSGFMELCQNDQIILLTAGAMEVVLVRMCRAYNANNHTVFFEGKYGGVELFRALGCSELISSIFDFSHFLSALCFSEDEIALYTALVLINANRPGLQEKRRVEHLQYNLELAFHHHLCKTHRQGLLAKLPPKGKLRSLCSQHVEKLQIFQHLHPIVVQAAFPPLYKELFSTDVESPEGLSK
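Drosophila Schneider cells stably carrying a metallothionein-driven Gal4 DBD–ROR gamma fusion and a UAS-Photinus luciferase reporter were exposed to compound for 1 hr, then induced with copper sulfate (700 uM final) for 20 hr at ambient temperature before luminescence reading.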
ATXN2 expr inh: inhibitors of ATXN2 expression. Potency, µM (series often up to 57 µM), without a hit: top-dose activity change, negative = inhibition, usual class: inhibitors. actives 0.72% (n = 360,000). HEK-293 ATXN2-luciferase reporter, luminescence, 24 h. AID 1745845; further: on the % scale 0 is the no-effect control and ±100 the full control effect; nearly all actives have a fitted effect of over 55% in size
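qHTS (up to 57 uM final) was run with 24 h compound exposure of reporter cells at 37 °C. Each well was multiplexed: SteadyGlo luminescence measured ATXN2-luciferase expression after a fluorogenic Gly-Phe-AFC viability readout (25 uM final).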
ATXN viability: viability counter-screen for ATXN expression inhibitors | S2 cells (HEK-293 line with an ATXN2-luciferase reporter) viability, CellTiter-Fluor protease fluorescence, 24 h | Potency, µM (top dose mostly 56.7 µM), usual class: cytotoxic | actives 0.49% (n = 400,000); further: nearly all actives have a fitted effect of over 40% in size
HepG2 tox: HepG2 cytotoxicity, counter-screen for TGF-b inhibitors | HepG2 CAGA-GFP viability, ATP luminescence, 18 h | Potency, µM (top dose mostly 46.1 µM), without a hit: at the top dose activity change, negative = cytotoxicity, hits mostly cytotoxic | actives 0.76% (n = 410,000) | AID 588856
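HepG2 CAGA-GFP cells (1000/well, DMEM with 1% FBS) received compound, then TGF-beta at 500 pg/mL final, and were incubated 18 hours at 37 degrees C. Viability was read by CellTiter-Glo luminescence. Media-only wells were set as complete cell-killing and DMSO as no toxicity.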
* = called active by the depositor; i = inactive; ? = inconclusive; · = not tested or not shown; ! = not active in a repeat; [ ] = another dose, or the depositor's remark. The call rests on the fitted dose curve; in most records, active means well fitted curve in the direction sought with a large enough effect; inconclusive means small, poorly fitted or top-dose-only effect, or another doubt; inactive means no such curve, though single readings can be large; an effect the other way counts as inactive or inconclusive. Potency means the concentration at half of the fitted maximal effect.

SMILES	TGFb SMAD3 inh	Gal4-VP16 FLuc	RORgamma inh	ATXN2 expr inh	ATXN viability	HepG2 tox
Cc1ccc(N(C)S(=O)(=O)c2ccc(-c3cnc(C4CC4)o3)cc2)cc1	6.31µM*	1.2%	7.4%	-3.3%	?	-5.0%
COc1ccc(Nc2c3c(nc4ccccc24)CCC3)cc1	11.2µM*	3.2%	-10.3%	?	i	-46.9%
CCc1ccc(NC(=O)CSc2nc3nc(C)cc(C)n3n2)cc1	-5.3%	1.12µM*	36.1%	-22.3%	i	-8.1%
O=[N+]([O-])c1ccc(O)c(/C=N/Nc2ccccn2)c1	?	11.2µM*	10µM*	2.82µM*	i	-83.2%
O=C1c2ccccc2C(=O)N1OS(=O)(=O)c1ccccc1	·	15.8µM*	?	·	·	·
O=C(Cc1cccc2ccccc12)NCC(=O)N1CCN(Cc2cccc(C(F)(F)F)c2)CC1	11.2µM*	·	·	·	i	-35.6%
COC(=O)C1OC(=O)C2OC23[C@]2(C)C(O)CC4C(C)(C)C(OC(C)=O)CC(OC(C)=O)[C@@]4(C)C2CC[C@@]13C (some centres not stated)	·	-4.6%	2.3%	·	·	·
COc1ccc(CCNC(=O)C(=O)Nc2ccccc2F)cc1	-10.0%	·	·	20.5%	i	5.3%
N#C/C(=C/c1ccc(N2CCOCC2)o1)c1ccc(Cl)cc1	57.8%	10µM*	?	-22.4%	i	-60.4%
CCC(=O)O[C@]1(C(=O)COC)[C@@H](C)C[C@H]2[C@@H]3CCC4=CC(=O)C=C[C@]4(C)C3(F)[C@@H](O)C[C@@]21C (some centres not stated)	·	·	·	-1.1%	i	·
CCOC(=O)c1c(-c2ccccc2)oc2ccc(OCC(O)CN(C)C)cc12 (configuration not stated)	14.1µM*	-26.8%	?	-36.2%	?	17.8µM*
Cc1ccc2c(c1)sc1nc(-c3cc4ccccc4oc3=O)cn12	17.8%	·	·	-22.3%	?	2.4%
COc1ccc(Cl)cc1C(=O)NCC(c1ccc(N(C)C)cc1)N1CCOCC1 (configuration not stated)	33.1%	·	·	·	·	7.6%
Cc1ccc(S(=O)(=O)Nc2ccc3nc(C)sc3c2)cc1	-0.2%	?	?	-8.0%	i	-16.4%
COc1ccc2nc(/N=C/c3c(C)[nH]n(-c4ccc(C)cc4)c3=O)sc2c1	-23.4%	-7.6%	-70.9%	4.3%	i	8.91µM*
O=C(NCCc1csc(-c2ccc(F)cc2)n1)c1cccc(F)c1	?	·	·	28.2µM*	?	-36.2%
CCSc1nc2c([nH]c3ccccc32)c(=O)n1-c1ccc(OC)cc1	3.9%	·	·	13.8%	i	-21.8%
Cc1ccc(CNC(=O)CCCN2C(=O)CCn3nc(-c4cccn4C)cc32)cc1	-28.7%	·	·	10.0%	i	-1.4%
COc1ccc(-c2nc3ccccc3n2Cc2ccccc2)cc1	?	?	3.98µM*	-36.7%	?	-24.8%
NC(=O)C(c1ccccc1)(c1ccccc1)[C@@H]1CCN(CCc2ccc3c(c2)CCO3)C1	·	4.0%	-1.6%	?	?	·
CCn1nnc(NC(=S)NC(=O)c2ccc(-c3cccc(Cl)c3)o2)n1	-4.8%	2.82µM*	0.282µM*	-4.7%	i	-5.8%
Cc1cccc2nc(CSc3ccc(Cl)cc3)cn12	3.0%	?	7.94µM*	28.5%	i	-25.4%
COc1ccc(C2CC(=O)c3cnc4c(-c5ccc(F)cc5)c(C)nn4c3C2)cc1OC (configuration not stated)	3.6%	·	·	5.1%	i	-32.3%
OCCN1CCN(Cc2cc(Cl)c3cccnc3c2O)CC1	?	10µM*	5.62µM*	22.4µM*	i	-26.2%
O=C(NCc1ccco1)c1ccc2ccccc2c1	-1.8%	10µM*	?	18.3%	i	-3.1%
SMILES	TGFb SMAD3 inh	Gal4-VP16 FLuc	RORgamma inh	ATXN2 expr inh	ATXN viability	HepG2 tox
Cc1ccc(NC(=S)NNC(=S)Nc2cccc(C(F)(F)F)c2)cc1	-9.5%	-6.5%	-1.4%	1.3%	i	-23.8%
COc1cc2c(NC3CCN(C)CC3)nc(N3CCCN(C)CC3)nc2cc1OCCCCN	?	·	·	·	·	-13.7%
COc1ccc(C2CC(c3ccccc3Br)=NN2c2ccc(S(N)(=O)=O)cc2)cc1 (configuration not stated)	?	·	·	?	i	12.6µM*
COc1cc(CNCCc2ccccc2)cc(Cl)c1OCc1ccccc1	?	?	?	?	?	-148.8%
Cc1nc2cc(C(F)(F)F)ccc2n1CCNc1nc(-c2ccc([N+](=O)[O-])c(Cl)c2)cs1	15.8µM*	-3.8%	-19.5%	?	?	-34.3%
CC(C)(C)c1ccc(C(=O)NC(=S)NCc2ccco2)cc1	-3.7%	7.94µM*	6.31µM*	45.4%	i	-23.8%
Cc1ccc(/C(N)=N/OC(=O)c2ccc(C)cc2Cl)cc1	0.7%	10µM*	4.47µM*	57.0%	i	-0.7%
O=C1/C(=C/c2ccc(N3CCCC3)cc2)NC(=S)N1C1CC1	43.1%	11.2µM*	7.08µM*	16.1%	i	-25.8%
O=C1/C(=C/c2ccccc2F)SC(=S)N1CC(=O)N1CCCCC1c1cccnc1 (configuration not stated)	?	?	?	·	?	12.6µM*
COc1ccc(C[C@H]2CN3C(=NC[C@@H]3C(C)C)N2C[C@H](C)NC(=O)c2ccc(C)c(Br)c2)cc1	?	-7.5%	-0.9%	?	17.8µM*	-57.8%
COc1ccc(N2CC(NC(=O)c3ccco3)CC2=O)cc1OC (configuration not stated)	2.4%	·	·	9.7%	i	0.5%
COC(=O)C[C@H]1c2ccccc2S(=O)(=O)N1c1ccc(N(C)C)cc1	-2.0%	·	·	·	·	5.5%
O=C1C(=Cc2ccccc2[N+](=O)[O-])Cc2ccccc21	12.6µM*	·	·	·	?	17.8µM*
Cc1occc1C(=O)Nc1cccc(-c2nc(CNC(=O)c3cc(-c4ccccc4)n[nH]3)c(C)o2)c1	·	·	·	·	i	·
Cc1cccc2cc(/C=N/NC(=O)c3ccccc3O)c(Cl)nc12	10µM*	?	10µM*	-22.5%	?	-32.1%
CCOC(=O)c1c(NC(=O)c2ccc(S(=O)(=O)N3CCC(C)CC3)cc2)sc2c1CCN(C)C2	46.0%	·	·	·	·	-73.8%
Cc1cnc(NC(=O)CSc2ncc(-c3ccccc3)n2Cc2ccco2)s1	?	-28.8%	11.2µM*	-26.6%	?	-27.0%
Cc1cccc(Nc2c(-c3ccsc3)nc3nc(C)cc(C)n23)c1	?	·	·	·	·	-17.1%
CC(=O)N[C@@H](C)C(=O)NCC1Cc2cccc(-c3ccccc3C(F)(F)F)c2O1 (some centres not stated)	·	·	·	·	i	·
Cc1ccc(C)c(SCC(=O)OCC(=O)Nc2ncc(C(F)(F)F)cc2Cl)c1	-0.1%	0.3%	-1.9%	-33.4%[11.3 µM]	i	10.5%
COc1ccc(NC(=O)Cn2c(=O)n(CC3CCCO3)c(=O)c3ccccc32)cc1 (configuration not stated)	-2.3%	·	·	-6.7%	?	3.1%
